nsP2pro inh: inhibitors of chikungunya virus nsP2 protease | Q8JUX6 | FRET peptide cleavage, nsP2pro, fluorescence 1 h | Potency, µM (titrated, usually from 24.9 µM), for the others: at the highest dose activity change, negative = inhibition, actives largely listed as inhibitors | 31,000 tested, 1.1% active; further: nearly all actives have a fitted effect of over 60% in size
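Recombinant nsP2pro (150 nM) was preincubated with compound 15 min at room temperature in 10 mM Tris-HCl pH 8.0, 0.01% Tween 20. Peptide 2 FRET substrate (2.5 uM) was then added and fluorescence read after 1 h. Seven-point series, up to 25 uM.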
CHIKV nsP2 cell: inhibits CHIKV nsP2 protease in cells; shares compounds with nsP2pro inh; cell-based CHIKV nsP2 protease reporter assay; Potency, µM (titrated, usually from 51.1 µM), for inactives: at the top dose activity change, negative = inhibition, hits mostly inhibitors; 450 tested, 10% active; further: nearly all actives have a fitted effect of over 70% in size
NSP2 full ctr: selectivity test for CHIKV nsP2 protease inhibitors: full-length NSP2 | Full-length CHIKV NSP2 protease enzymatic counterscreen | 410 tested, 39% active | Potency, µM (titrated, usually from 50.7 µM), for inactives: at the top dose activity change, negative = inhibition, usual class: inhibitors | shares compounds with nsP2pro inh; further: nearly all actives have a fitted effect of over 65% in size
Furin counterscr: inhibits human furin in a CHIKV nsP2 protease selectivity counterscreen. Potency, µM (series often up to 50.6 µM), for the others: at the top dose activity change, negative = inhibition, most hits filed as inhibitors. shares compounds with nsP2pro inh. Recombinant human furin enzymatic counterscreen, fluorogenic substrate. 410 tested, 6% active. AID 1964102
NS23 peptide cs: nsP2pro inhibition on native NS2/3 peptide substrate; 410 tested, 34% active; shares compounds with nsP2pro inh; Purified CHIKV nsP2 protease, endogenous NS2/3 peptide cleavage; Potency, µM (top dose mostly 51 µM), inactives show at the top dose activity change, negative = inhibition, actives largely listed as inhibitors; further: nearly all actives have a fitted effect of over 55% in size
Papain counter: selectivity counter-screen for CHIKV nsP2 protease inhibitors: papain; shares compounds with nsP2pro inh; purified papain protease activity, enzymatic inhibition; Potency, µM (doses to about 51 µM), for the others: at the highest dose activity change, negative = inhibition, most hits filed as inhibitors; 410 tested, 5% active
nsP2pro confirm: CHIKV nsP2 protease inhibition, confirmatory qHTS. shares compounds with nsP2pro inh. CHIKV nsP2 protease enzymatic activity, qHTS. Potency, µM (top dose mostly 25.5 µM), inactives show at the highest dose activity change, negative = inhibition, actives largely listed as inhibitors. 410 tested, 43% active. AID 1964105; further: nearly all actives have a fitted effect of over 75% in size
HCV NS3 counter: selectivity counter-screen for CHIKV nsP2 protease inhibitors: HCV NS3/4A. HCV NS3/4A protease biochemical counterscreen. shares compounds with nsP2pro inh. 410 tested, 20% active. Potency, µM (titrated, usually from 50.9 µM), hits mostly inhibitors; further: nearly all actives have a fitted effect of over 55% in size
Numbers without * were called inactive; ! = not active in a repeat; [ ] = dose if it differs, or a comment. Only a selection was taken, and hits are over-represented in it overall. The call rests on the fitted dose curve. On the % scale 0 is the no-effect control and ±100 the full control effect; potency means the concentration at half of the fitted maximal effect.

`CC(=O)NCC(=O)O` gave nsP2pro inh 1%[39.2 µM].
Screening CS(=O)(=O)c1cccc(CNc2nc(Nc3ccc4c(c3)CCC(=O)N4)ncc2C(F)(F)F)c1 returned nsP2pro inh 0%.
Screening Cc1nnc(CN(C)c2ncnc3ccc(-c4ccc5c(c4)OCO5)cc23)o1 returned nsP2pro inh inactive.
For CC(=O)c1ccc(NC(=O)OC[C@H]2C[C@@H]3CCN2C[C@@H]3c2cc(C3CCCC3)nc(-c3ccncc3)n2)cc1 the results were nsP2pro inh inactive.
`COc1ccnc(NC(=S)N2CCN(c3ccc(Cl)c(Cl)c3)CC2)c1` gave nsP2pro inh inactive.
`O=C(OC[C@H]1O[C@@H](Oc2ccccc2COC(=O)C2(O)C=CCCC2O)[C@H](O)[C@@H](O)[C@@H]1O)c1ccccc1` (stereo partly specified) gave nsP2pro inh 60%[10 µM].
COc1ccc2c(c1)C(C(=O)Nc1ccc(C)c([S+](=O)([O-])N3CCOCC3)c1)=CC(C)(C)CO2 was read as nsP2pro inh 1%.
Screening O=c1oc2c3c(ccc2c2ccccc12)OCN(Cc1ccccc1Cl)C3 returned nsP2pro inh 1.1µM*, CHIKV nsP2 cell 115%, NSP2 full ctr -1%, Furin counterscr -11%, NS23 peptide cs 12µM*, Papain counter -4%, nsP2pro confirm 4µM* and HCV NS3 counter inactive.
`Cc1ccc(OCCn2c(CCNC(=O)CCc3ccccc3Br)nc3ccccc32)cc1` gave nsP2pro inh -8%.
For CCCNC(=O)N1CCC(Cc2ccc(CCNC(C)=O)cc2)CC1 the results were nsP2pro inh -11%.
O=C(N[C@H](CO)[C@H](O)c1ccc([N+](=O)[O-])cc1)C(Cl)Cl was read as nsP2pro inh -5%.
`O=C(NCc1ccccc1)c1cn(C2CNC2)nn1` gave nsP2pro inh -30%.
Screening CC1(C)CN2C(CSC(=NC3CCCCC3)NC3CCCCC3)=CSC2=N1 returned nsP2pro inh 3%.
For CC(C)C(=O)OC[C@H]1O[C@H](O[C@H]2O[C@H](CO)[C@@H](O)[C@H](O)[C@H]2O)[C@H](O)[C@@H](O)[C@@H]1O the results were nsP2pro inh -7%[10 µM].
Screening CC1=C(C(=O)O)N2C(=O)[C@@H](NC(=O)[C@H](N)c3ccccc3)[C@H]2SC1 returned nsP2pro inh 0.31µM*, CHIKV nsP2 cell -6%, NSP2 full ctr 0%, Furin counterscr -9%, NS23 peptide cs 1%, Papain counter -10%, nsP2pro confirm -21% and HCV NS3 counter inactive.
Clc1ccc(Cn2c(Cc3ccccc3)nc3ccccc32)cc1 was read as nsP2pro inh 0%.
`C(#Cc1cccc(CN2CCOCC2)c1)CCN1CCCCC1` gave nsP2pro inh 9.9µM*, CHIKV nsP2 cell 6%, NSP2 full ctr inconclusive, Furin counterscr -12%, NS23 peptide cs inconclusive, Papain counter -10%, nsP2pro confirm inconclusive and HCV NS3 counter inactive.

Source: PubChem BioAssay
